PubChem BioAssay (EPA / NIEHS)
Records with an inconclusive call do not appear. Calls of active or inactive are those of the source. The calls were made as follows: active = hit-call score of the fitted dose curve at least 0.9, where 1 is the maximum; inconclusive = response in the unintended direction; inactive = score below 0.9.

Assays:
[1] = TOX21_p53_BLA_p2_viability: Viability Assessment in the Tox21 HCT-116 p53 Agonism Beta-lactamase Assay, Phase 2 (AID 2283591);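 also: compound exposure lasted 16 h at 37 °C; actives lower the ATP signal meaning cytotoxicity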
Summary of the method: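 HCT-116 p53-bla cells (4000/well) rested 5 h at 37C, then received compounds in DMSO (217-fold dilution) for 16 h at 37C, 5% CO2. After the CCF4 read, CellTiter-Glo was added; ATP luminescence was read after 30 min at room temperature.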

[2] = biological target: Cellular tumor antigen p53 (Homo sapiens) (UniProt P04637); experiment: TOX21_p53_BLA_p2_ratio: Tox21 HCT-116 p53 Agonism Beta-lactamase Assay, Ratio, Phase 2 (AID 2283592)
Summary of the method: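 DMSO-normalized, positive-direction endpoint derived from the 460 nm/530 nm FRET ratio in HCT116 p53 beta-lactamase reporter cells exposed 16 h at 37C and loaded with CCF4-AM for 2 h.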

[3] = TOX21_p53_BLA_p3_viability: Viability Assessment in the Tox21 HCT-116 p53 Agonism Beta-lactamase Assay, Phase 3 (AID 2283593);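 also: cells exposed to compound for 16 h before reading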
Summary of the method: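 HCT-116 cells (4000/well) rested 5 h at 37C, then got DMSO compounds by pin tool (217-fold dilution) for 16 h at 37C, 5% CO2. After the bla read, CellTiter-Glo was added and luminescence read at 30 min, room temperature.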

[4] = biological target: Cellular tumor antigen p53 (Homo sapiens) (UniProt P04637); experiment: TOX21_p53_BLA_p3_ratio: Tox21 HCT-116 p53 Agonism Beta-lactamase Assay, Ratio, Phase 3 (AID 2283596)
Summary of the method: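 Cells were seeded at 4000/well, rested 5 h at 37C, then dosed with DMSO compound solutions (217-fold dilution) for 16 h. CCF4-AM substrate was loaded for 2 h at room temperature, and the 460/530 nm emission ratio was fitted for gain of signal versus DMSO.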

[5] = TOX21_p53_BLA_p4_viability: Viability Assessment in the Tox21 HCT-116 p53 Agonism Beta-lactamase Assay, Phase 4 (AID 2283597);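 also: hits lower the luminescence signal meaning cytotoxicity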
Summary of the method: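 In this multiplexed secondary endpoint, HCT116 cells (4000 per well, compound at 5 h, 16 h treatment) received CellTiter-Glo after the beta-lactamase read. Luminescence after 30 min RT reflects ATP, and falling signal marks cytotoxicity.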

[6] = biological target: Cellular tumor antigen p53 (Homo sapiens) (UniProt P04637); experiment: TOX21_p53_BLA_p4_ratio: Tox21 HCT-116 p53 Agonism Beta-lactamase Assay, Ratio, Phase 4 (AID 2283601)
Summary of the method: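 HCT116 cells carrying an inducible beta-lactamase reporter were plated at 4000 cells/well, rested 5 h, then exposed to compounds in DMSO (217-fold dilution) for 16 h at 37C. CCF4-AM substrate was loaded 2 h at room temperature; 460/530 nm emission ratio scored gain-of-signal versus DMSO.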

[7] = biological target: Cellular tumor antigen p53 (Homo sapiens) (UniProt P04637); experiment: TOX21_p53_BLA_p5_ratio: Tox21 HCT-116 p53 Agonism Beta-lactamase Assay, Ratio, Phase 5 (AID 2283599)
Summary of the method: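 HCT-116 cells carrying a p53-inducible beta-lactamase reporter were seeded at 4000 cells/well and dosed after 5 h with compound in DMSO (217-fold dilution). After 16 h at 37C, CCF4-AM substrate was added for 2 h, and the 460/530 nm emission ratio was scored as gain-of-signal versus DMSO.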

[8] = TOX21_p53_BLA_p5_viability: Viability Assessment in the Tox21 HCT-116 p53 Agonism Beta-lactamase Assay, Phase 5 (AID 2283600)
Summary of the method: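 Here cell health was gauged by ATP levels in wells holding 4000 cells, each treated 16 h with DMSO-delivered compounds at 217-fold dilution; reduced luminescence marked toxicity.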

Sequence of Cellular tumor antigen p53 (Homo sapiens) (P04637 whole entry, looked up): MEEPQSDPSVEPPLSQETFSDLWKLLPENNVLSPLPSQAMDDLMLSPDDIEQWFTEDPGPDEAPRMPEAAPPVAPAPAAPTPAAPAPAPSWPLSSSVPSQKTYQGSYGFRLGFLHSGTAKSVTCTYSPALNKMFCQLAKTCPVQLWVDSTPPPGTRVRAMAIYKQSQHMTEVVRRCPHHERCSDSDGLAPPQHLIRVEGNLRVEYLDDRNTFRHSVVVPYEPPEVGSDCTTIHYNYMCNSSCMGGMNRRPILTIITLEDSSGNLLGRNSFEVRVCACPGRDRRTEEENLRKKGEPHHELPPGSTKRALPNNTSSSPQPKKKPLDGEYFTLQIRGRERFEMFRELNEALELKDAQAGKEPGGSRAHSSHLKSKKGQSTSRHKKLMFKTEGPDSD

Row | SMILES | outcome [1] | outcome [2] | outcome [3] | outcome [4] | outcome [5] | outcome [6] | AC50 [2] | AC50 [4] | outcome [7] | outcome [8] | AC50 [6]
1 | CN1C[C@H](C(=O)N[C@]2(C)O[C@@]3(O)[C@@H]4CCCN4C(=O)[C@H](Cc4ccccc4)N3C2=O)C[C@@H]2c3cccc4[nH]cc(c34)C[C@H]21 | inactive | inactive | inactive | inactive | inactive | inactive |  |  |  |  | 
2 | CCN(CC)c1ccc(N)cc1 | inactive |  | inactive |  |  |  | 31.2 µM (active) | 69.7 µM (active) | inactive | inactive | 73.4 µM (active)
3 | C=C1[C@@H]2CC[C@@H](C2)C1(C)C | inactive | inactive | inactive | inactive |  | inactive |  |  | inactive | inactive | 
4 | COc1cc(NS(=O)(=O)c2ccc(N)cc2)nc(OC)n1 | inactive | inactive | inactive | inactive |  | inactive |  |  | inactive | inactive | 
